In experiment [1] the test system is Plasmodium falciparum Sir2 (PF13_0152, Sir2A). Nature of the experiment: Plasmodium falciparum Sir2A binding compounds – biochemical, small-molecule microarray, 635 nm fluorescence, primary screen (AID 1098).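 Note: score merges spot fluorescence intensity with its signal-to-noise ratio.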 Particulars: fluorescence 635 nm, higher = more signal.
Experiment [2] can be described thus: probe aDKK1 binding to arrayed compounds – biochemical, biotinylated probe, 635/667 nm fluorescence, primary screen (AID 1099).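 Note: score merges 667nm spot fluorescence with signal to noise across triplicate slides.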 Particulars: small-molecule microarray, higher = more signal.
The nature of experiment [3]: probe aCHRDL2 binding to arrayed compounds – biochemical, biotinylated probe, 635/667 nm fluorescence, primary screen (AID 1100). The settings on record: small-molecule microarray, higher = more signal.
The nature of experiment [4]: change in splice reporter luminescence, either direction, cell-based, HEK293, spliceosome inhibition project, primary screen (AID 1101).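 Note: HEK293 cells carrying a splicing-competent luciferase reporter gene; test concentration not given here.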 The settings on record: HEK293 splicing luciferase reporter, 24 h, higher = more signal, called active from +8 up or from −8 down.
Experiment [5] concerns the target Fibroblast growth factor 10 (Homo sapiens) (UniProt O15520). Nature of the experiment: compounds binding fibroblast growth factor 10 – biochemical, small-molecule microarray, 635 nm fluorescence, primary screen (AID 1102). Particulars: FGF10 binding, fluorescence 635 nm, higher = more signal.
In experiment [6] the test system is glycogen synthase kinase-3 (GSK3A per assay name; protocol says GSK3B). Nature of the experiment: compounds binding glycogen synthase kinase-3 – biochemical, small-molecule microarray, 635 nm fluorescence, GSK3A, primary screen (AID 1103). Note: the record names both GSK3A and GSK3B. The settings on record: fluorescence 635 nm, higher = more signal.
The target of experiment [7] is Epidermal growth factor receptor (Homo sapiens) (UniProt P00533). Nature of the experiment: compounds binding epidermal growth factor receptor – biochemical, small-molecule microarray, 635 nm fluorescence, primary screen (AID 1104).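 Note: score merges 667 nm emission intensity with spot signal to noise over triplicate slides.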 Particulars: EGFR binding, higher = more signal.
Experiment [8] deals with Follistatin-related protein 3 (Homo sapiens) (UniProt O95633). Nature of the experiment: compounds binding follistatin-related protein 3 – biochemical, small-molecule microarray, 635 nm fluorescence, primary screen (AID 1105).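 Note: score merges emission near 667 nm and signal to noise per printed spot across three slides.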 Particulars: FSTL3 binding, higher = more signal.
For experiment [9], the target named is Dickkopf-related protein 1 (Homo sapiens) (UniProt O94907). Nature of the experiment: small molecules binding DKK1 protein – biochemical, small-molecule microarray, 635 nm fluorescence scan, primary screen (AID 1106).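 Note: score merges emission near 667 nm with signal to noise over three replicate slides.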 The settings on record: higher = more signal.
Experiment [10] deals with Inhibin beta A chain (activin A). Nature of the experiment: small molecules binding activin A – biochemical, small-molecule microarray, 635 nm fluorescence scan, primary screen (AID 1107).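 Note: mouse activin A protein probed at 4.33 µg/mL on printed slides; score merges bound-protein fluorescence near 667 nm with spot signal-to-noise.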 The settings on record: INHBA, higher = more signal.
The subject of experiment [11] is Human papillomavirus type 1a protein E7 (residues 44-93). Nature of the experiment: small molecules binding HPV E7 44-93 – biochemical, small-molecule microarray, residues 44-93, 635 nm fluorescence, primary screen (AID 1108).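 Note: E7 fragment applied at 1 µg/mL in TBST for 1 h at 4 C; score combines spot fluorescence with its signal to noise ratio.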 Particulars: fluorescence 635 nm, higher = more signal.
A short description of experiment [12]: hepatitis C replication reporter changes, two-sided – Huh7 cells, luciferase reporter, HCV replication inhibitor project, primary screen (AID 1109).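 Note: huh7 hepatoma cells harbouring a luciferase neomycin HCV replicon reporter; luciferase luminescence as measure of HCV replicon replication; test concentration not given here.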 Particulars: Huh7 HCV replicon luciferase reporter, 48 h; higher = more signal.
In experiment [13] the target is Left-right determination factor 2 (Homo sapiens) (UniProt O00292). Nature of the experiment: small molecules binding LEFTY2 protein – biochemical, small-molecule microarray, 635 nm fluorescence scan, primary screen (AID 1110). The settings on record: higher = more signal.
Experiment [14] addresses Calmodulin-1 (Homo sapiens) (UniProt P0DP23). Nature of the experiment: small molecules binding calmodulin-1 with EGTA – biochemical, small-molecule microarray, Cy5-labelled CALM1, profiling panel (AID 1111).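 Note: labelled calmodulin applied in Tris saline Tween buffer holding calcium plus EGTA and DTT.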 The settings on record: Cy5-CALM1 binding fluorescence, higher = more signal.
Experiment [15] has the same target. Nature of the experiment: small molecules binding Ca-loaded calmodulin-1 – biochemical, small-molecule microarray, Cy5-labelled CALM1, plus calcium, artefact control for SMM control-protein annotation, profiling panel (AID 1112).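 Note: score merges spot fluorescence with signal to noise from triplicate slides.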 The settings on record: Cy5-CALM1 binding fluorescence, higher = more signal.
Experiment [16] is described as follows: probe aWnt5a binding to arrayed compounds – biochemical, biotinylated probe, 635/667 nm fluorescence, primary screen (AID 1113).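 Note: score merges 667 nm fluorescence intensity with signal-to-noise per printed feature.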 The settings on record: small-molecule microarray, higher = more signal.
Experiment [17] can be described thus: probe aShh binding to arrayed compounds – biochemical, biotinylated probe, 635/667 nm fluorescence, primary screen (AID 1114).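 Note: probe is biotin-labelled aShh protein from a stem cell growth factor screen; measures binding of labelled protein to compounds printed on the slide; score merges feature fluorescence at 667 nm with signal-to-noise.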 Particulars: small-molecule microarray, higher = more signal.
The nature of experiment [18]: probe aNog binding to arrayed compounds – biochemical, biotinylated probe, 635/667 nm fluorescence, primary screen (AID 1115).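 Note: probe is biotinylated aNog protein used at 0.15 µg/mL for 1 h at 4 C; z-score combines 667 nm fluorescence of each spot with its signal to noise.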 Particulars: small-molecule microarray, higher = more signal.
Experiment [19] concerns the target Torsin-1A-interacting protein 1 (Homo sapiens) (UniProt Q5JTV8). Nature of the experiment: compound microarray binding of lysate hLAP1 – cell lysate, small-molecule microarray, COS7 lysate, 635/667 nm fluorescence, primary screen (AID 1116). Particulars: 635 nm fluorescence, higher = more signal.
Experiment [20] has as its target Alpha-bungarotoxin (Bungarus multicinctus) (UniProt P60615). Nature of the experiment: compounds binding labelled alpha-BTX control protein – biochemical, small-molecule microarray, Alexa647 label, 635/667 nm fluorescence, artefact control for SMM control protein annotation, profiling panel (AID 1117). Particulars: alpha-BTX-A647 binding fluorescence, higher = more signal.

Each structure is given as a SMILES string. The source made the active and inactive calls.

Chain of Dickkopf-related protein 1 (Homo sapiens) (O94907 whole entry, looked up): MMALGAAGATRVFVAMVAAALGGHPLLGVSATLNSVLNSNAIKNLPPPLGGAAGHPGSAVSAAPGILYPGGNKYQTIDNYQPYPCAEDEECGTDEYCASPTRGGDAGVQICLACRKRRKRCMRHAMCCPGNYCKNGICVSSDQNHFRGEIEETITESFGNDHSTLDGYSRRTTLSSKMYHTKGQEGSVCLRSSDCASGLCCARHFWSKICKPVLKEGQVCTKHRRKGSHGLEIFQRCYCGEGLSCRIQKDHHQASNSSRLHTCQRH
Chain of Follistatin-related protein 3 (Homo sapiens) (O95633 whole entry, looked up): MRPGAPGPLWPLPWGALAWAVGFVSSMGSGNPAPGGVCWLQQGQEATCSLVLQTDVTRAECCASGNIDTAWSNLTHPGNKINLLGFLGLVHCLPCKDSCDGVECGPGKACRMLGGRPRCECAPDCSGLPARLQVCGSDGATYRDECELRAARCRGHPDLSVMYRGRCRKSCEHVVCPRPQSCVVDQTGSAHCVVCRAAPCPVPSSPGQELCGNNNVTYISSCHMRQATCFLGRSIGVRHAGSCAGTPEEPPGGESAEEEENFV
Chain of Fibroblast growth factor 10 (Homo sapiens) (O15520 whole entry, looked up): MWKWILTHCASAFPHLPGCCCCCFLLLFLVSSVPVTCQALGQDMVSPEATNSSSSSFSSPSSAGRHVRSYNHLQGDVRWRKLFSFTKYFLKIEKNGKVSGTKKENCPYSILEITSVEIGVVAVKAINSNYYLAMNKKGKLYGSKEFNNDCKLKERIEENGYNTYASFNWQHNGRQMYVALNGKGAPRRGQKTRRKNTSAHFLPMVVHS
Chain of Epidermal growth factor receptor (Homo sapiens) (P00533 whole entry, looked up): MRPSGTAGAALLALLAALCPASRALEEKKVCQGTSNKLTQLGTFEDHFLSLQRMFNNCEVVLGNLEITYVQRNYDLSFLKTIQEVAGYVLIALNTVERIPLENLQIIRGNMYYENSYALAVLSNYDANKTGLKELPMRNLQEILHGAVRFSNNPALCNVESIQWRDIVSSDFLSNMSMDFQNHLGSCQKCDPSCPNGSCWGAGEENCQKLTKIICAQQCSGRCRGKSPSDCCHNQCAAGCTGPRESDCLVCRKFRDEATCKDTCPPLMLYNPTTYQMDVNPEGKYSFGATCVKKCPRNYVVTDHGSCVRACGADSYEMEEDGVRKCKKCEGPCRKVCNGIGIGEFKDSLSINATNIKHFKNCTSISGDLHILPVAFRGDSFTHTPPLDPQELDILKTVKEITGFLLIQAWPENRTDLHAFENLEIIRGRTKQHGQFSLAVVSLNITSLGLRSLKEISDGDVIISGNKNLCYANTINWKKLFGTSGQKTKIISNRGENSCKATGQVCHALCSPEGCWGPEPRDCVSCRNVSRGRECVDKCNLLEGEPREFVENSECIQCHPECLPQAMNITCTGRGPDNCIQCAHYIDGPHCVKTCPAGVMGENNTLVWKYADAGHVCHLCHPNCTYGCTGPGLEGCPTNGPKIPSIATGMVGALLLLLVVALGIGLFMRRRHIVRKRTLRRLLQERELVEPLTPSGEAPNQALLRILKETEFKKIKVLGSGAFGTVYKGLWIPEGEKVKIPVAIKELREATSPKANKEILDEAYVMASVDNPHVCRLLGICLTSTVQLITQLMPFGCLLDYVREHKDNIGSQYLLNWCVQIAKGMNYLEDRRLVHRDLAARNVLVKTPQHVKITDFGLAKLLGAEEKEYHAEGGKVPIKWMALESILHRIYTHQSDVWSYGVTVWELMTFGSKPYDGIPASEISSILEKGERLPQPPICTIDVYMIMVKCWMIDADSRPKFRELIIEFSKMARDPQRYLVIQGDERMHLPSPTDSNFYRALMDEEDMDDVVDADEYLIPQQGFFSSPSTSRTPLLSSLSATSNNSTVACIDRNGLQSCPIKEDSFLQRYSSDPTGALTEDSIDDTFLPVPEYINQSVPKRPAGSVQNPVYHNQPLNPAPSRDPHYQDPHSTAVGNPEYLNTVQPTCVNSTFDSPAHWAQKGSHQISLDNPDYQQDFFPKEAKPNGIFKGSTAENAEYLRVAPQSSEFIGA
Chain of Left-right determination factor 2 (Homo sapiens) (O00292 whole entry, looked up): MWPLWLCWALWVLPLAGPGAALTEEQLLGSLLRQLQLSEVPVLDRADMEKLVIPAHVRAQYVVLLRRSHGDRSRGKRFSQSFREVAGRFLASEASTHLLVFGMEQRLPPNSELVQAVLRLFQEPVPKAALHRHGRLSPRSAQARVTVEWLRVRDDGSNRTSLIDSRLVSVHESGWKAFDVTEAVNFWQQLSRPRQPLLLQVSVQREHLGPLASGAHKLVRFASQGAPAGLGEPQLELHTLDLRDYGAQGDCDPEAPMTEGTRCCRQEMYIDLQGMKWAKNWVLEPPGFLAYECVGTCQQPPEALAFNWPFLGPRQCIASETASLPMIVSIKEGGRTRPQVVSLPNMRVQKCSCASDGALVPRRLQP
Chain of Alpha-bungarotoxin (Bungarus multicinctus) (P60615 whole entry, looked up): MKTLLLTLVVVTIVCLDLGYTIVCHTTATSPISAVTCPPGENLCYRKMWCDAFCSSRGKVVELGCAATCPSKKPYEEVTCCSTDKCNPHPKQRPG
Chain of Torsin-1A-interacting protein 1 (Homo sapiens) (Q5JTV8 whole entry, looked up): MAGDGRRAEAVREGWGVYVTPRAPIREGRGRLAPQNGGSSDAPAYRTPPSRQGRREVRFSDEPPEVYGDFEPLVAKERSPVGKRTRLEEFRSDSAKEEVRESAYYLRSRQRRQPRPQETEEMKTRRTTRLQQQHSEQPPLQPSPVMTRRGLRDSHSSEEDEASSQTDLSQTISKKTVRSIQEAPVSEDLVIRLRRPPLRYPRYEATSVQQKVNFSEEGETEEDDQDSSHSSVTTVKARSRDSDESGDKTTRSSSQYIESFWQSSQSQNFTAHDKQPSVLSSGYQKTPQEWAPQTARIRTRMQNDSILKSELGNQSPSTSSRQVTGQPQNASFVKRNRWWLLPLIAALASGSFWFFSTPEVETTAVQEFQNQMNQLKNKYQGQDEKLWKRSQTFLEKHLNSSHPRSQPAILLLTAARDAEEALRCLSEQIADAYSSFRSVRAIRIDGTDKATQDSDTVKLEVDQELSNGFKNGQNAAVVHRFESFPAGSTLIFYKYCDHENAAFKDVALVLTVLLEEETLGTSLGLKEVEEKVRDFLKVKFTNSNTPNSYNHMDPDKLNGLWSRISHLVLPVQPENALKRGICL

Turning to `CC(CCN1CCc2nc(-c3ccccc3)c(-c3ccccc3)cc2C1)=NOC(C)CN1CCCCc2nc(C)c(C)cc21` (stereo not given), the composite z-score in experiment [1] is 0.646; in experiment [2] it was -0.0421; in experiment [3] it was 0.318; in experiment [5], 0.593; in experiment [6] it was 0.746; in experiment [7], 0.964. The composite z-score amounted to 0.609 in [8]; 0.77 in [9]; 1.15 in experiment [10]; 1.27 in experiment [11]; 0.573 in experiment [13]; 0.578 in [14]. In addition, the composite z-score in [15] is -0.0705; in experiment [16], -0.0819; in [17] it was -0.202; in experiment [18], -0.077; in [19] it was 0.787; in [20], 0.799. The z-score in [4] was -0.0114 (inactive); in experiment [12] it was -2.03.

Take `COCCCNC(=O)[C@@]1(C)c2ccccc2C(=O)N(Cc2ccc(OC(F)(F)F)cc2)[C@H]1c1ccc(CO)cc1`: the composite z-score in [1] was 0.655; in experiment [2] it was 0.506; in [3], 0.973; in experiment [5] it was -0.527; in [6] it was -1.3; in experiment [7] it was -1.11. Moreover, the composite z-score in experiment [8] is -0.851; in experiment [9], -0.401; in experiment [10], 0.153; in experiment [11], -1.56; in [13], -0.738; in experiment [14], -0.579. The composite z-score was 0.751 in [15]; -0.109 in experiment [16]; -0.2 in experiment [17]; -0.546 in [18]; -0.668 in experiment [19]; -1.16 in experiment [20]. Further, the values for the z-score in experiment [4] and in [12] were -0.346 (inactive) and -0.302, respectively.

Take `CO[C@@H]1COC(=O)CC=C[C@@H](C)[C@H](OC)COC(=O)[C@H](COCc2ccccc2)NC(=O)CC=C[C@H]1C`: the composite z-score in [1] is 1.56; in experiment [2], -0.516; in experiment [3], -1.15; in [5] it was 0.303; in [6], -0.112; in [7], 0.461. Also, the composite z-score in experiment [8] was 0.689; in [9], 0.444; in experiment [10], 1.87; in experiment [11], -2.18; in experiment [13], 0.62; in [14], -1.07. Moreover, the composite z-score in [15] is -2.36; in [16], -0.232; in [17] it was -0.302; in experiment [18], -0.625; in [19] it was 0.0597; in [20], -0.486. For the same compound, the z-score in experiment [4] is 0.0688 (inactive); in [12], -1.36.

Turning to `O=C1[C@H]2[C@H]3[C@H](O)[C@H](O)CC(=NOC[C@@H](O)COCc4ccco4)[C@H]3CC[C@H]2C(=O)N1Cc1ccc2c(c1)OCO2`, the composite z-score was 0.285 in experiment [1]; 0.534 in [2]; -1.5 in [3]; 0.11 in experiment [5]; 1.28 in [6]; 0.986 in [7]. The composite z-score in [8] was 0.83; in [9], 1.39; in [10] it was 0.0751; in [11], -0.532; in experiment [13] it was 1.37; in experiment [14], -1.37. The composite z-score was -2.03 in experiment [15]; -0.119 in [16]; -0.349 in experiment [17]; -0.278 in [18]; 0.13 in [19]; -0.147 in [20]. The z-score in [4] was 0.204 (inactive); in experiment [12], -0.385.

Take `O=C1C[C@]2(c3ccc([N+](=O)[O-])cc3)C(=O)N(CCN3CCOCC3)c3cc(CO)ccc3[C@H]2N1CC12CC3CC(CC(C3)C1)C2`: the composite z-score was 0.39 in experiment [1]; 0.398 in experiment [2]; 0.793 in experiment [3]; -0.629 in experiment [5]; 0.163 in experiment [6]; -1 in [7]. In addition, the composite z-score is -0.258 in experiment [8]; -1.22 in [9]; 0.6 in experiment [10]; -0.119 in experiment [11]; -1.1 in experiment [13]; 0.846 in experiment [14]. Further, the composite z-score in [15] was 0.305; in experiment [16], -0.0455; in [17], -0.0626; in [18] it was -0.345; in experiment [19] it was 0.15; in experiment [20] it was 1.15. For the same compound, the z-score in [4] was 0.14 (inactive); in experiment [12], -0.544.

For the compound `COc1ccc(COC(=O)NN=C2C[C@@H](O)[C@@H](O)[C@@H]3[C@@H]4C(=O)N(c5ccc(F)cc5F)C(=O)[C@@H]4CC[C@@H]23)cc1`, the composite z-score in experiment [1] was 0.911; in experiment [2], 0.262; in experiment [3], 1.18; in [5], -0.665; in experiment [6], -1.53; in experiment [7], -0.076. The composite z-score in experiment [8] is -0.267; in [9], -0.69; in experiment [10], 0.532; in experiment [11], -0.0514; in [13] it was -0.151; in experiment [14], 0.0539. Besides, the composite z-score in [15] was -0.325; in experiment [16] it was -0.096; in [17], -0.221; in [18], 0.041; in [19], 0.599; in experiment [20] it was 0.626. Also, the z-score in [4] was 0.3 (inactive); in experiment [12], -0.76.
